This note sets out measurements from PubChem BioAssay (EPA / NIEHS).

By AC50 is commonly meant the concentration at which the activity in the assay is half-maximal.

Test [1] concerns the target Oxysterols receptor LXR-beta (Homo sapiens) (UniProt P55055). Description: ATG_LXRb_TRANS: Attagene TRANS-FACTORIAL HepG2 Assay for human Liver X Receptor beta (LXRb) (AID 2282981; active = hit-call score of the fitted dose curve at least 0.9, where 1 is the maximum). The conditions noted are these: HepG2 Attagene TRANS GAL4-LXRb reporter, mRNA. In outline:
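Liver-derived HepG2 cells transfected with Gal4-responsive reporters were dosed for 24 h. Activation was scored as rise in reporter mRNA, by RT-PCR and capillary electrophoresis, above DMSO baseline.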

The nature of test [2]: ATG_M_06_TRANS: Attagene TRANS-FACTORIAL HepG2 Assay for M06 Transcription Factor (Internal Marker) (AID 2282983; active = hit-call score of the fitted dose curve at least 0.9, where 1 is the maximum;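 also: reporter transcript level by RT-PCR then capillary electrophoresis fluorescence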). Conditions: HepG2 Attagene TRANS M06 internal marker reporter. In a few lines: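 In this multiplexed HepG2 system, compounds are incubated 24 h with cells carrying GAL4-UAS reporter units. Reporter RNA is amplified and resolved by capillary electrophoresis, and induction is scored against DMSO.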

Test [3] concerns the target Transcriptional activator Myb (Homo sapiens) (UniProt P10242). In words: ATG_Myb_CIS: Attagene CIS-FACTORIAL HepG2 Assay for human Myeloblastosis (Myb) Proto-Oncogene Transcription Factor (AID 2282986). The conditions noted are these: HepG2 Attagene CIS-FACTORIAL Myb reporter transcription; actives raise or lower the signal. In outline:
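Fluorescence signals from capillary electrophoresis of RT-PCR-amplified reporter cDNA give the read-out. Cells: HepG2 transfected with multiple cis-regulated reporter units. Exposure lasts 24 hours; DMSO defines baseline for gain or loss of signal.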

The target of test [4] is Nuclear respiratory factor 1 (Homo sapiens) (UniProt Q16656). Description: ATG_NRF1_CIS: Attagene CIS-FACTORIAL HepG2 Assay for human Nuclear Respiratory Factor 1 (NRF1) Orphan Gene (AID 2282987). The conditions noted are these: HepG2 NRF1 cis-element reporter, Attagene multiplex; actives raise or lower the signal. In outline:
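Transcriptional reporter readout, one component of a 52-endpoint multiplexed HepG2 panel. Exposure 24 h; mRNA detected via RT-PCR and fluorescent capillary electrophoresis; fitting in both directions against DMSO.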

Test [5] has as its target Myc proto-oncogene protein (Homo sapiens) (UniProt P01106). Description: ATG_Myc_CIS: Attagene CIS-FACTORIAL HepG2 Assay for human Myelocytomatosis (Myc) Proto-Oncogene Transcription Factor (AID 2282990). The conditions noted are these: HepG2, Attagene cis-reporter transcription factor activity; actives raise or lower the signal. In outline: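 DMSO-normalised, bidirectionally fitted reporter mRNA signal. HepG2 cells transfected with cis reporter constructs, treated 24 h; transcripts detected by RT-PCR, 6-FAM primer extension and CE.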

A short description of test [6]: ATG_NRF2_ARE_CIS: Attagene CIS-FACTORIAL HepG2 Assay for human Nuclear Factor Erythroid 2 Related Factor 2 (NFR2) response to Antioxidant Response Elements (ARE) (AID 2282992). The conditions noted are these: HepG2 Attagene ARE/NRF2 reporter, transcription factor activity; actives raise or lower the signal. In a few lines: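 Fluorescence intensity of reporter-specific cDNA fragments, separated by capillary electrophoresis, reflects mRNA induction in transfected HepG2 cells at 24 h. Activity is fitted bidirectionally, DMSO serving as baseline.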

Test [7] in a line: ATG_Oct_MLP_CIS: Attagene CIS-FACTORIAL HepG2 Assay for human Octamer-Binding Transcription Factor (Oct) (AID 2282993). Conditions: HepG2 Attagene cis-factorial Oct reporter, mRNA; actives raise or lower the signal. In outline: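 Using HepG2 cells bearing transfected cis-reporter constructs, mRNA induction was read after 24 h by fluorescent RT-PCR and capillary electrophoresis, with DMSO defining baseline for gain- or loss-of-signal fits.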

The target of test [8] is Cellular tumor antigen p53 (Homo sapiens) (UniProt P04637). Description: ATG_p53_CIS: Attagene CIS-FACTORIAL HepG2 Assay for human p53 Transcription Factor (AID 2282994). The conditions noted are these: HepG2 p53 cis-element reporter, Attagene mRNA; actives raise or lower the signal. In a few lines: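 Transiently transfected HepG2 (multiple cis reporter transcription units); exposure 24 h; reporter RNA via RT-PCR, 6-FAM extension, 2 h HpaI digest at 37 C, CE detection; DMSO baseline.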

The nature of test [9]: BSK_3C_TissueFactor: BioMAP Diversity Plus: 3C Assay for Tissue Factor Biomarker Activity (AID 2282997). Conditions: BioMAP 3C HUVEC, tissue factor biomarker readout; actives raise or lower the signal. In outline: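 Readout: Tissue Factor ELISA. Cells: human primary umbilical vein endothelium. Time: 24 h after dosing. Analysis: bidirectional fit, DMSO baseline.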
Test [10] can be described thus: BSK_3C_VCAM1: BioMAP Diversity Plus: 3C Assay for Vascular cell adhesion molecule 1 (VCAM1) Biomarker Activity (AID 2282999). Conditions: BioMAP 3C HUVEC, VCAM1 ELISA, cytokine-stimulated; actives raise or lower the signal. In outline: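 Vascular primary endothelium (human umbilical vein) was exposed to chemicals and assayed 24 h later. VCAM-1 levels came from ELISA, with DMSO serving as baseline for bidirectional fitting.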
Background: An ELISA detects its analyte on a solid surface through an enzyme-linked reagent.

Test [11] is described as follows: BSK_4H_Eotaxin3: BioMAP Diversity Plus: 4H Assay for Eotaxin 3 Biomarker Activity (AID 2283000).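 As to outcome: CCL26 protein level quantified by ELISA in parallel with SRB cytotoxicity check.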 Conditions: primary human endothelial cells (HUVEC); actives raise or lower the signal. In a few lines: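 HUVEC, 24 h post-dose, ELISA for Eotaxin-3/CCL26. Gain or loss of signal fitted bidirectionally vs DMSO baseline.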
Test [12] concerns the target human Peroxisome Proliferator-activated Receptor alpha (PPARa), PPARA (gene 5465) (UniProt Q07869). Description: ATG_PPARa_TRANS: Attagene TRANS-FACTORIAL HepG2 Assay for human Peroxisome Proliferator-activated Receptor alpha (PPARa) (AID 2283001; active = hit-call score of the fitted dose curve at least 0.9, where 1 is the maximum). In outline:
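Exposure: 24 h, transiently transfected HepG2 cells. Endpoint: GAL4-UAS reporter mRNA, RT-PCR with capillary electrophoresis fluorescence. Baseline: DMSO; increases fitted.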

Test [13] in a line: ATG_M_32_TRANS: Attagene TRANS-FACTORIAL HepG2 Assay for M32 Transcription Factor (Internal Marker) (AID 2282984; active = hit-call score of the fitted dose curve at least 0.9, where 1 is the maximum;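 also: transcript level of a background control reporter unit measured by RT-PCR and capillary electrophoresis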). The conditions noted are these: HepG2 Attagene TRANS M32 internal marker reporter. In outline:
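Fluorescence-detected mRNA induction, HepG2 liver cells, 24 h after dosing. Multiple GAL4-UAS reporter units introduced by transient transfection; background-control endpoint analysed for gain of signal against DMSO.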

Test [14] is described as follows: ATG_NF_kB_CIS: Attagene CIS-FACTORIAL HepG2 Assay for human Nuclear Factor Kappa B (NF-kB) (AID 2282991). Conditions: HepG2 Attagene cis-factorial NF-kB reporter mRNA; actives raise or lower the signal. In outline:
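HepG2, transient multi-reporter transfection, cis promoter elements (endogenous TFs). 24 h exposure. Total RNA → RT → PCR → 6-FAM label → HpaI → CE. Gain/loss vs DMSO.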

Test [15] in a line: BSK_3C_uPAR: BioMAP Diversity Plus: 3C Assay for Urokinase-type plasminogen activator receptor (uPAR) Biomarker Activity (AID 2282998). Conditions: BioMAP 3C HUVEC, uPAR biomarker ELISA; actives raise or lower the signal. In outline:
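In this endothelial cell-based assay, human umbilical vein primary cells were treated with chemicals and harvested at 24 h. uPAR was quantified using ELISA, with gains or losses fitted relative to DMSO controls.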

The target in test [16] is Bile acid receptor (Homo sapiens) (UniProt Q96RI1). In words: ATG_FXR_TRANS: Attagene TRANS-FACTORIAL HepG2 Assay for Farnesoid X Receptor (FXR) (AID 2282979; active = hit-call score of the fitted dose curve at least 0.9, where 1 is the maximum;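 also: hits raise reporter mRNA above DMSO so AC50 marks FXR activation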). Conditions: HepG2 Attagene TRANS FXR-GAL4 reporter transcription. In a few lines:
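HepG2 cells transiently transfected with reporter constructs in which a chimeric FXR-GAL4 protein drives a GAL4-UAS reporter; 24 h compound exposure. Reporter mRNA measured by RT-PCR, FAM labelling, HpaI digestion and capillary electrophoresis; gain-of-signal versus DMSO.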

The target of test [17] is Hepatocyte nuclear factor 4-alpha (Homo sapiens) (UniProt P41235). Description: ATG_HNF4a_TRANS: Attagene TRANS-FACTORIAL HepG2 Assay for human Hepatocyte Nuclear Factor 4 alpha (HNF4a) (AID 2282982; active = hit-call score of the fitted dose curve at least 0.9, where 1 is the maximum). The conditions noted are these: HepG2 HNF4a transactivation reporter, mRNA readout. In outline: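 Using HepG2 liver cells transfected with GAL4-UAS reporter units, chemical-induced mRNA increases were assessed after 24 hours. Fluorescent RT-PCR fragments were separated by capillary electrophoresis and compared with DMSO negative controls.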

A short description of test [18]: ATG_NFI_CIS: Attagene CIS-FACTORIAL HepG2 Assay for human Nuclear Factor I (NFI) (AID 2282989). The conditions noted are these: HepG2 cis-regulatory reporter, NFI response element transcription; actives raise or lower the signal. In a few lines: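 Transfected HepG2 liver cells, exposed 24 h, supplied total RNA for oligo(dT) reverse transcription and reporter-specific PCR. Labelled, HpaI-cut fragments were sized by capillary electrophoresis; DMSO set the baseline for bidirectional fitting.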

Each structure is given as a SMILES string. Records with an inconclusive call do not appear. More than one record can exist for a structure, and the calls need not agree. Activity calls are given as the source filed them. The calls were made as follows, unless noted: active = hit-call score of the fitted dose curve at least 0.9, where 1 is the maximum; inactive = score below 0.9.

Transcriptional activator Myb (Homo sapiens), sequence (P10242 whole entry, looked up): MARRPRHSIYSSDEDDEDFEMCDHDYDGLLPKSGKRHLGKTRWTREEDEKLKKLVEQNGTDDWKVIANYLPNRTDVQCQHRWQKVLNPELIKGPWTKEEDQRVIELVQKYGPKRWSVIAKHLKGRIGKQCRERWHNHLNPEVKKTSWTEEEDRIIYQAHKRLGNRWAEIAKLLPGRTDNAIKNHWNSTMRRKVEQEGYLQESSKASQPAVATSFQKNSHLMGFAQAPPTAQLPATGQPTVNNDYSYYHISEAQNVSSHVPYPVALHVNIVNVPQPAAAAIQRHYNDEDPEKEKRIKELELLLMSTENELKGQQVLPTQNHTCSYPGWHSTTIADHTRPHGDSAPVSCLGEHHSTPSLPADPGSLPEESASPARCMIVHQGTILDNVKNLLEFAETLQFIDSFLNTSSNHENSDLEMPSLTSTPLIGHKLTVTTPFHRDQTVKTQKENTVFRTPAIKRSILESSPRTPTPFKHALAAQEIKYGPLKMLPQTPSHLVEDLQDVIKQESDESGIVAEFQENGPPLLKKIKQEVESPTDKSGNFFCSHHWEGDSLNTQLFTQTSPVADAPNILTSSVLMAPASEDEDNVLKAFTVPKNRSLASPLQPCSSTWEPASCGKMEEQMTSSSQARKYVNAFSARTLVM
Cellular tumor antigen p53 (Homo sapiens), sequence (P04637 whole entry, looked up): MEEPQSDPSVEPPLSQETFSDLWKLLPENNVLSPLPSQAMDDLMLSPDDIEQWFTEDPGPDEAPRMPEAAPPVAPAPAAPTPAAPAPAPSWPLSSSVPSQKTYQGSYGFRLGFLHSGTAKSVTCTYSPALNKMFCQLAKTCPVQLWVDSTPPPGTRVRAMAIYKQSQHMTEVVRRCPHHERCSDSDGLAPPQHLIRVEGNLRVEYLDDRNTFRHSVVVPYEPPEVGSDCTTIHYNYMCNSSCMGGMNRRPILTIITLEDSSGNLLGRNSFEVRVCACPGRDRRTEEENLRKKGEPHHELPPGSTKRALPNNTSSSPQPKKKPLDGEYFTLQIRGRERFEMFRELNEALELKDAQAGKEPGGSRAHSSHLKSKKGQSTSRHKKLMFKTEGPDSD
Oxysterols receptor LXR-beta (Homo sapiens), sequence (P55055 whole entry, looked up, the tested form may be a part): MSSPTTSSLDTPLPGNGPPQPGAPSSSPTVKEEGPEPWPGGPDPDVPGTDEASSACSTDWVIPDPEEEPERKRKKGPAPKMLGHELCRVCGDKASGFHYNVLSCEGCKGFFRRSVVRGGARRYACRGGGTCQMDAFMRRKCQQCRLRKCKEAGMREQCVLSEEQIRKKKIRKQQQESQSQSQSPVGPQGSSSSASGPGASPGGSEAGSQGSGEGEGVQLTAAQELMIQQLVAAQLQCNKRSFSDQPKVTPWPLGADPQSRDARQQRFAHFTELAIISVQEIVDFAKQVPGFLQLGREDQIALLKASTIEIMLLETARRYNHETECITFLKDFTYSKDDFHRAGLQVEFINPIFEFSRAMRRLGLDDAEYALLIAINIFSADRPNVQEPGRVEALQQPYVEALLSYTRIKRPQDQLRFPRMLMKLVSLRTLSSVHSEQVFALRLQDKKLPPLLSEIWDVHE
human Peroxisome Proliferator-activated Receptor alpha (PPARa), PPARA (gene 5465), sequence (Q07869 whole entry, looked up, the tested form may be a part): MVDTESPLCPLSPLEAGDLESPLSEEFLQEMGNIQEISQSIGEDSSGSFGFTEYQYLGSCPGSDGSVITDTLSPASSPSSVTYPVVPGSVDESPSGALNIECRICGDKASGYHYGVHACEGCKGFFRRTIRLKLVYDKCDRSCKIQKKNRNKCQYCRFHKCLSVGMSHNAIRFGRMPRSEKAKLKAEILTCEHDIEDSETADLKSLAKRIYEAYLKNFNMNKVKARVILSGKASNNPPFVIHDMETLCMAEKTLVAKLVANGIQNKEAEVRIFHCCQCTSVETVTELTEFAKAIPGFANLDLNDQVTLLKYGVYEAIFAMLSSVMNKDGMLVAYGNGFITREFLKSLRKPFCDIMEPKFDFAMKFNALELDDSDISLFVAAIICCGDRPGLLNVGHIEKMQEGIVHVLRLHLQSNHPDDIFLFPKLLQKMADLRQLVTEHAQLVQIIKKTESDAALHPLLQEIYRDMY
Nuclear respiratory factor 1 (Homo sapiens), sequence (Q16656 whole entry, looked up): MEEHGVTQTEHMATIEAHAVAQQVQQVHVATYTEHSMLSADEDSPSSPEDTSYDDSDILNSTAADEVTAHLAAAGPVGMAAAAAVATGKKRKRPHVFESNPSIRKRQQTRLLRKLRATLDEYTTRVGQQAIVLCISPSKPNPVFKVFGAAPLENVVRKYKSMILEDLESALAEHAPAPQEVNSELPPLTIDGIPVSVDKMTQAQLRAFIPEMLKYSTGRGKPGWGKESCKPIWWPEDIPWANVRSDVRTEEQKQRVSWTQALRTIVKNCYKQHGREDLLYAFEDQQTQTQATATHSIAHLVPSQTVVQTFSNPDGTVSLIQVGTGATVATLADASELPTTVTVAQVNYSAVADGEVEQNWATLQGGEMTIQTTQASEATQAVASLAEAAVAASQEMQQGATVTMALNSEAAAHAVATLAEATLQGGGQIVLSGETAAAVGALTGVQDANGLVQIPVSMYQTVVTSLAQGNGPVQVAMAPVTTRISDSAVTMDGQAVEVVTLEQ
Myc proto-oncogene protein (Homo sapiens), sequence (P01106 whole entry, looked up): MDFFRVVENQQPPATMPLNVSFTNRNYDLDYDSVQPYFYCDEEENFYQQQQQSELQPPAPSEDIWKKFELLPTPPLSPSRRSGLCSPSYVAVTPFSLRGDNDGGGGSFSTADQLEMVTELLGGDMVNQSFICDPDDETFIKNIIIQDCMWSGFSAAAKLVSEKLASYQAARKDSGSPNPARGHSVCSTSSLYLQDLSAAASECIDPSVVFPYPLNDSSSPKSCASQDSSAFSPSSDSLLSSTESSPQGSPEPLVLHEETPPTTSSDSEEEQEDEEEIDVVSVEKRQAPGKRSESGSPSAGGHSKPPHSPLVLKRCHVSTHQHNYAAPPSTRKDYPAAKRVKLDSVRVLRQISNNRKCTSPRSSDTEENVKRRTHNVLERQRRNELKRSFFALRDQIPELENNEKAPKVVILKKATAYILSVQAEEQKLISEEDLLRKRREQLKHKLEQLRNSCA
Hepatocyte nuclear factor 4-alpha (Homo sapiens), sequence (P41235 whole entry, looked up, the tested form may be a part): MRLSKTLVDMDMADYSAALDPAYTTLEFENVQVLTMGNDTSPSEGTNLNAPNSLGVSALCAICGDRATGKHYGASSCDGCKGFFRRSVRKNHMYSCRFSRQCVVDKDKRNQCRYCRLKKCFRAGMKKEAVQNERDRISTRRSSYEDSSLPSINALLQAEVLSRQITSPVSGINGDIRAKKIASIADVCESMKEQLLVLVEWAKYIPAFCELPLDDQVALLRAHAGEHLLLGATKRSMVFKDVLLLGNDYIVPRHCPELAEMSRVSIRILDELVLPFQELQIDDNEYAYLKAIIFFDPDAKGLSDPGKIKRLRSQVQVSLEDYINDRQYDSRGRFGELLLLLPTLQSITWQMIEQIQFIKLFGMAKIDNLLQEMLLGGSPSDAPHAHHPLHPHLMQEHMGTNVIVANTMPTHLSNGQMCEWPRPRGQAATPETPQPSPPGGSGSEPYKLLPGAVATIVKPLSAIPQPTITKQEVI
Bile acid receptor (Homo sapiens), sequence (Q96RI1 whole entry, looked up, the tested form may be a part): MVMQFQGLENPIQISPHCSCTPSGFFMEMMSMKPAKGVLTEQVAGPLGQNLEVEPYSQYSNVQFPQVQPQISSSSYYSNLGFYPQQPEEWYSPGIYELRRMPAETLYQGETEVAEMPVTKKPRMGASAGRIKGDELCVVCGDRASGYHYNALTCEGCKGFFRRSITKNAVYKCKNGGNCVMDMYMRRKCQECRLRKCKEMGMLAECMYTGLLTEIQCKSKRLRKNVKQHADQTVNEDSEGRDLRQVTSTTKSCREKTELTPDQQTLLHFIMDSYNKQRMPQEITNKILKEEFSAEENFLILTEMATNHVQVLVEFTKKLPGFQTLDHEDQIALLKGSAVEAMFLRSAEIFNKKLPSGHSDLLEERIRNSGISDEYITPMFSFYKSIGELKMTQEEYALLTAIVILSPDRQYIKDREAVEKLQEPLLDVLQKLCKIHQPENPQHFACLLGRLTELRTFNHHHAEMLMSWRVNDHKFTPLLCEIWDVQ

Regarding `CCCCC(CC)COC(=O)CCCCC(=O)OCc1ccccc1` (configuration not stated), the result in test [1], in test [2], in [3], in test [4], in test [5] and in test [6] was inactive. Besides, the result in [7], in test [8], in test [9], in [10], in [11] and in test [12] was inactive.
For the molecule `C[C@@H]1C[C@H]2[C@@H]3CCC4=CC(=O)C=C[C@]4(C)[C@@]3(F)[C@@H](O)C[C@]2(C)[C@@]1(O)C(=O)COP(=O)(O)O`, the molecule was called inactive in test [1], in test [2], in test [13], in [4], in test [5] and in [14]. Further, the result in test [6], in test [7], in test [8], in test [9], in [10] and in [11] was inactive. Moreover, the result in test [12] was inactive. For the same molecule, the half-maximal activity concentration (AC50) in test [11] was 8.66 µM (active).
Take `CC(C)CCCCCCOC(=O)CCCCC(=O)OCCCCCCC(C)C`: the result in test [2], in test [4], in test [5], in test [14], in test [6] and in test [7] was inactive. In addition, the result in test [8], in test [9], in [15], in test [10], in test [11] and in test [12] was inactive.
Regarding `COCC(C)O` (configuration not stated), the result in [1], in test [2], in test [13], in test [4], in [5] and in [14] was inactive. In addition, the molecule was called inactive in [6], in test [7], in test [8], in test [9], in [10] and in test [11]. Moreover, the outcome in test [12] was inactive.
Turning to `N#C[C@@H]1CC(F)(F)CN1C(=O)CNC1CC2CCC(C1)N2c1ncccn1` (some centres not stated), the molecule was classed as inactive in [16], in test [13], in test [4], in test [5], in [14] and in [6]. Besides, the outcome in test [7], in test [8], in [9], in [15], in [10] and in test [11] was inactive.
`CCC(C)(C)C1CCC(O)CC1` (configuration not stated): the outcome in test [1], in test [17], in test [2], in test [13], in [3] and in test [4] was inactive. In addition, the result in test [5], in test [14], in [6], in [7], in [8] and in test [9] was inactive. Further, the result in test [10] and in test [11] was inactive.
As for `CCCCOCCO`, the outcome in [2], in test [4], in [18], in [5], in test [14] and in test [6] was inactive. Moreover, the outcome in [7], in test [8], in [9], in test [10], in [11] and in [12] was inactive.
For `CCCCC(CC)COC(=O)CCCCC(=O)OCC(CC)CCCC` (configuration not stated), the outcome in test [16], in test [17], in [3], in test [4], in test [5] and in test [14] was inactive. In addition, the outcome in test [6], in [7], in [8], in test [9], in test [10] and in test [11] was inactive. For the same molecule, the call in [12] was inactive.
